Assay results from PubChem BioAssay AID1626 (SRMLSC, 2009).
Screen size: about 220,000 compounds; about 2,000 (0.91%) were called active. About 2% were inconclusive and are not listed. Rule as the data show it: inconclusive = inhibition above about 80% without an active follow-up result; inactive = below that; test concentration not stated here. The list is a sample of the results. Potency and affinity values are given separately.

assay: M. tuberculosis H37Rv growth inhibitors, H37Rv strain (AID 1626); details: hits give high values, concentration not given here;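 also: bacteria incubated seven days before Alamar blue readout; 0% = bacteria only wells and 100% = bacteria with antibiotic wells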

| Structure (SMILES) | inhibition |
| --- | --- |
| Cc1ccc(C(=O)NCCCN2CCOCC2)cc1 | 3.65% (inactive) |
| COc1ccc2c(c1)S/C(=C\C(=O)c1ccncc1)N2C | 0.94% (inactive) |
| COC(=O)c1ccc2c(c1)N(Cc1nc(-c3cccc(C)c3)oc1C)C(=O)C1CCCN21 (stereo not given) | 8.29% (inactive) |
| O=C(/C=C/c1ccc(Cl)cc1Cl)c1nc2ccccc2[nH]1 | 0.46% (inactive) |
| Cc1ccc(/C=C/C(=O)c2nc3ccccc3[nH]2)cc1 | 0.43% (inactive) |
| C/C(=N/NC(=O)CNC(=O)c1cccnc1)c1ccco1 | 7.49% (inactive) |
| COc1cccc(CNC(=O)C2CCN(S(=O)(=O)c3c(C)nn(C)c3C)CC2)c1 | -0.47% (inactive) |
| O=C(c1ccc2c3c(cccc13)CC2)C1CCCN(Cc2ncc[nH]2)C1 (stereo not given) | -5.62% (inactive) |
| O=C(c1ccc2c3c(cccc13)CC2)C1CCCN(Cc2ccncc2)C1 (stereo not given) | 3.23% (inactive) |
| O=C(N/N=C1\CC2CC=CC12)c1ccc(Br)cc1 (stereo not given) | -7.43% (inactive) |
| Cc1ccc2cc(CN(CC3CCCO3)S(=O)(=O)c3ccc4c(c3)OCCO4)c(=O)[nH]c2c1C (stereo not given) | 9.1% (inactive) |
| Nc1n[nH]c(N)c1N=Nc1ccc(Cl)cc1 | 1.65% (inactive) |
| Nc1n[nH]c(N)c1N=Nc1cccc(F)c1 | 0.51% (inactive) |
| COC(=O)c1ccccc1N=Nc1c(N)n[nH]c1N | -10.6% (inactive) |
| Cc1ccc(-c2[nH]nc(N)c2N=Nc2cccc(Cl)c2C)cc1 | 0.18% (inactive) |
| CCn1cc(C2=NC(C(C)C)CO2)c2ccccc21 (stereo not given) | 5.08% (inactive) |
| CCOc1ccc(OCC)c(NC(=O)Nc2ccc3c(c2)N(C)C(=O)CS3)c1 | 1.8% (inactive) |
| O=C(O)c1cc(NC(=O)C2CCCO2)cc(NC(=O)C2CCCO2)c1 (stereo not given) | -1.59% (inactive) |
| CC1(C)CC(=O)C(/C=N/n2c(C(F)(F)F)nc3ccccc3c2=O)=C(O)C1 | 13.1% (inactive) |
| O=C(CSc1nnc(-c2ccccc2F)n1C1CCCCC1)N1CCCC1 | -3.16% (inactive) |

| Structure (SMILES) | inhibition |
| --- | --- |
| Cc1cc(C)c(OCC(O)CN2CCN(c3ccccn3)CC2)c(C)c1 (stereo not given) | -4.16% (inactive) |
| OC(CN1CCN(c2ccccn2)CC1)Cn1c2ccccc2c2ccccc21 (stereo not given) | 34.8% (inactive) |
| OC(COCc1ccc(Cl)cc1)CN1CCN(c2ccccn2)CC1 (stereo not given) | 6.32% (inactive) |
| OC(COC(c1ccccc1)c1ccccc1)CN1CCN(c2ccccn2)CC1 (stereo not given) | 3.57% (inactive) |
| CC(C)C1=C2CCCCC2NC(=O)N1 (stereo not given) | -3.19% (inactive) |
| O=C(CN1CCSC1=NCc1ccccc1)c1ccccc1 | 0.24% (inactive) |
| Cc1nc(SCC(=O)OCc2ccccc2)c(C#N)c(-c2ccccc2)c1C(=O)Nc1ccccc1 | 1.59% (inactive) |
| N#Cc1ccc(-c2ccccc2)nc1SCC(=O)c1cccc(Cl)c1 | 12.6% (inactive) |
| Cc1nc(SCC(=O)c2cc3ccccc3oc2=O)c(C#N)c(C)c1C(=O)Nc1ccccc1 | 1.89% (inactive) |
| Cc1ccc(C(=O)CSc2nc(-c3ccccc3)ccc2C#N)cc1 | 4.37% (inactive) |
| CCCCNC(=O)c1[nH]c(C)c(C(C)=O)c1C | -1.66% (inactive) |
| O=C(O)c1ccc(N/N=C/c2cc3ccccc3nc2Cl)cc1 | 7.73% (inactive) |
| CC(=O)NCC(=O)N(C)C(C(=O)Nc1ccc2c(c1)OCCO2)c1ccc(C)cc1 (stereo not given) | 2.18% (inactive) |
| Cc1ccc(C(NC(=O)/C=C\c2ccc3c(c2)OCO3)C(=O)Nc2ccc3c(c2)OCO3)cc1 (stereo not given) | 61.7% (inactive) |
| Cc1c(Cl)ccc2c(C(N)=O)cc(-c3ccccn3)nc12 | 3.8% (inactive) |
| CC(C)n1nc(C(=O)Oc2ccc(Cl)cc2)c2ccccc2c1=O | 9.19% (inactive) |
| Clc1ccc2c(c1)C(c1ccccc1Cl)=NCc1nnc(Br)n1-2 | -0.77% (inactive) |
| CN1CCN(Cc2nnc3n2-c2ccc(Cl)cc2C(c2ccccc2)=NC3)CC1 | -4.71% (inactive) |
| O=C(CN1C(=O)NC2(CCCCC2)C1=O)NC1CCCc2ccccc21 (stereo not given) | -2.8% (inactive) |
| CN(CC(=O)N1CCN(c2ccc(F)cc2)CC1)S(=O)(=O)c1ccc(F)cc1 | -7.27% (inactive) |

| Structure (SMILES) | inhibition |
| --- | --- |
| CC(=O)c1cccc(NC(=O)Cn2cc3c(n2)CCCC3)c1 | -1.86% (inactive) |
| CC(=O)Nc1ccc(NC(=O)Cn2cc3c(n2)CCCC3)cc1 | -8.53% (inactive) |
| CCOc1ccc(NC(=O)Nc2cccnc2)cc1 | 16.1% (inactive) |
| O=C(O)CSc1ncnc2c1oc1ccccc12 | -5.38% (inactive) |
| NC(=O)CSc1ncnc2c1oc1ccccc12 | 7.24% (inactive) |
| COc1ccc(Cc2nnc(NC(=O)c3cccc([N+](=O)[O-])c3)s2)cc1 | 1.81% (inactive) |
| CCCCNC(=O)c1ccc(Cn2c(=S)[nH]c3c([nH]c4ccc(OC)cc43)c2=O)cc1 | -1.23% (inactive) |
| N#Cc1ccc(COC(=O)c2ccc3c(=O)[nH]c(CN4CCOCC4)nc3c2)cc1 | -4.45% (inactive) |
| O=c1[nH]c(CN2CCOCC2)nc2ccccc12 | -6.66% (inactive) |
| O=C(c1ccc2c(c1)OCO2)C1CCCN(C(=O)c2cnn(Cc3ccccc3)c2)C1 (stereo not given) | 5.07% (inactive) |
| Cc1c(NC(=O)c2cc3c(s2)-c2ccccc2OC3)cccc1[N+](=O)[O-] | 1.27% (inactive) |
| O=C(O)c1cc2c(s1)-c1ccccc1OC2 | -9.86% (inactive) |
| CS(=O)(=O)N1CCN(c2ccccc2NC(=O)c2ccc(-c3ccc(Cl)cc3Cl)o2)CC1 | -2.89% (inactive) |
| Cc1ccccc1NC(=O)c1ccc(-c2ccc(Cl)cc2Cl)o1 | 66.1% (inactive) |
| Cc1cccc(-c2c3c(=O)n(C)c(=O)n(C)c3cn2CCO)c1 | 0.58% (inactive) |
| CCOC(=O)/C(C#N)=C1/C=C(C)NC(c2ccccc2O)=N1 | -1.53% (inactive) |
| C=CCNC(=O)COC(=O)CCC(=O)c1cccs1 | -6.43% (inactive) |
| CCC1=C(OC(=O)N(CC)CC)N2C(=O)OC(=NCc3ccccc3)[C@]2(C)[C@H]2C1=CC[C@H]1C(=O)N(CC(=O)OC)C(=O)[C@H]12 | 6.67% (inactive) |
| COc1ccccc1-c1nc(C#N)c(N2CCN(c3ccccc3)CC2)o1 | 0.35% (inactive) |
| O=C(NCCN1CCN(c2cccc(Cl)c2)CC1)c1ccc(CSc2nc3ccncc3[nH]2)cc1 | 12.1% (inactive) |
